Our source for the Potency values is PubChem BioAssay AID2289 (National Center for Advancing Translational Sciences (NCATS), 2010).

SMILES strings stand for the structures. About 3,300 (0.97%) of roughly 340,000 compounds were called active. Not shown: some 9% with an inconclusive outcome. The call rests on the fitted dose curve; in most records, active means well fitted inhibition curve with a large enough effect; inconclusive means small, poorly fitted or top-dose-only effect, or effect the other way; inactive means flat fitted curve, though single readings scatter. The list shows a part of the results.
Potency means the concentration at half of the fitted maximal effect.

This assay can be described thus: qHTS Assay for Modulators of miRNAs and/or Inhibitors of miR-21. Further: nearly all actives have a fitted effect of over 55% in size. The conditions noted are these: HeLa miR-21-FLuc reporter, luciferase luminescence, 48 h; actives lower the signal. In a few lines: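 HeLa cells endogenously expressing miR-21, stably carrying CMV-driven firefly luciferase with a downstream miR-21 binding site, 2000 cells/well. Titrations up to approximately 40 uM, 48 hours; luciferase luminescence read.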
As for `CCOc1ccc(N=C(C)C2=C(O)c3ccccc3C2=O)cc1`, the Potency is 1.17 µM (active).

In the case of `O=Cc1c(N2CCN(c3ccccc3)CC2)nc2ccccn2c1=O`, the Potency was 16.5 µM (active).

As to `COc1ccccc1N1CCN(c2nc3ccccn3c(=O)c2C=O)CC1`, the Potency is 18.5 µM (active).

Consider `Cc1ccc(/C=C/C(=O)N2CCc3ccccc32)o1`, for which the Potency was 2.93 µM (active).

As for `O=C(/C=C/c1ccc(Cl)cc1Cl)N1CCc2ccccc21`, the Potency is 0.521 µM (active).

`O=c1c(-c2ccc(O)cc2)coc2cc(OC3OC(CO)C(O)C(O)C3O)cc(O)c12` (stereo unspecified): the Potency is 2.61 µM (active).

As to `CCN1CCN(c2cc3c(nn2)Oc2ccccc2N3C)CC1`, the Potency is 7.36 µM (active).

With `CCC(=O)Nc1ccc(N2CCC(C)CC2)cc1`, the Potency is 18.5 µM (active).

For the compound `CC1CCN(c2ccc(NC(=O)c3ccc(Br)o3)cc2)CC1`, the Potency is 0.656 µM (active).

For `Cc1c(Cl)cccc1Nc1nc(N)nc(CSc2ncccn2)n1`, the Potency was 16.5 µM (active).

Regarding `Nc1nc(CSc2ccccc2)nc(N2CCCCC2)n1`, the Potency is 6.56 µM (active).

As for `Cc1ccccc1Nc1nc(N)nc(CSc2ccc(F)cc2)n1`, the Potency is 1.31 µM (active).

In the case of `Cc1ccccc1Nc1nc(N)nc(CSc2ccccc2)n1`, the Potency was 0.656 µM (active).

Turning to `CN1C(=O)/C(=C\c2cc(Br)cs2)c2ccccc21`, the Potency was 16.5 µM (active).

As for `Cc1nn(-c2ccccc2)c(N)c1N=Nc1cccnc1`, the Potency was 11.7 µM (active).

As for `Cc1nn(-c2ccccc2)c(N)c1N=Nc1ccc2ccccc2c1`, the Potency is 4.65 µM (active).

With `Cc1cccc(N=Nc2c(C)nn(-c3ccccc3)c2N)c1C`, the Potency was 7.36 µM (active).

For `Cc1snc2sc(C(=O)c3ccc(F)cc3)c(N)c12`, the Potency was 5.21 µM (active).

As for `Cc1cccc(C)c1OCC(=O)Nc1cccc(C(=O)O)c1`, the Potency was 1.85 µM (active).

Take `CC(=O)c1cccc(NC(=O)COC(=O)c2ccccc2C)c1`: the Potency is 5.85 µM (active).

For `CC(=O)Nc1ccc(-c2csc(-c3cccnc3)n2)cc1`, the Potency was 1.17 µM (active).

Consider `CC(C)C(=O)Nc1ccc(C(=O)c2ccccc2)cc1`, for which the Potency is 7.36 µM (active).

Regarding `CC(C)C(=O)Nc1ccc(-c2csc(-c3ccccc3)n2)cc1`, the Potency was 2.33 µM (active).

Turning to `O=C(Nc1ccccc1Cl)c1csc(-c2cccnc2)n1`, the Potency was 13.1 µM (active).

With `CC(C)C(=O)Nc1ccc(-c2nnc(-c3ccccc3)o2)cc1`, the Potency was 0.261 µM (active).

Consider `COC(=O)c1ccsc1NC(=O)CCc1ccccc1`, for which the Potency was 7.36 µM (active).

On to `c1cncc(-c2nc(-c3ccc4c(c3)OCO4)cs2)c1`, for which the Potency was 1.65 µM (active).

Consider `COc1ccc(-c2csc(-c3cccnc3)n2)cc1C`, for which the Potency is 3.69 µM (active).

As to `COc1ccc2cc(-c3csc(-c4cccnc4)n3)ccc2c1`, the Potency is 3.29 µM (active).

`CC(=O)c1ccc(N=Nc2ccc(N(C)C)cc2)cc1`: the Potency was 0.293 µM (active).

Take `CN(C)c1ccc(N=Nc2ccc(S(N)(=O)=O)cc2)cc1`: the Potency was 1.17 µM (active).

For the compound `O=C(c1cc(-c2ccc(Br)cc2)on1)N1CCOCC1`, the Potency was 0.585 µM (active).

As for `O=C(c1cc(-c2ccc(Br)cc2)on1)N1CCCCCC1`, the Potency is 0.927 µM (active).

For `c1ccc(-c2noc(-c3ccc4c(c3)OCO4)n2)cc1`, the Potency is 0.293 µM (active).

Regarding `COc1cccc(-c2noc(-c3ccc4c(c3)OCO4)n2)c1`, the Potency is 0.261 µM (active).

Take `COc1cc(/C=N/NC(=S)NC2CC3CCC2C3)ccc1O` (stereo unspecified): the Potency is 7.36 µM (active).

`COc1cc(/C=C2/C(=O)ON=C2C)ccc1OCc1cccc(F)c1`: the Potency was 10.4 µM (active).

Regarding `O=C(Nc1ccc2oc(-c3ccc4ccccc4c3)nc2c1)c1cccs1`, the Potency was 1.04 µM (active).

Regarding `CCOc1ccc(NC(=O)Nc2cc(C)ccc2F)cc1`, the Potency was 1.85 µM (active).

Take `CN(C)CCCNC(=O)c1ccc(/C=N/O)nc1`: the Potency is 1.85 µM (active).

As for `Clc1ccc(Cc2nnc(-c3ccccc3Br)o2)cc1`, the Potency is 16.5 µM (active).

As for `Cc1ccsc1/C=N\NC(=O)c1cc(C(C)(C)C)[nH]n1`, the Potency was 4.14 µM (active).

For the compound `COc1ccc(/C(N)=N/OC(=O)C2CCCCC2)cc1OC`, the Potency was 2.93 µM (active).

`Cc1ccc2nc(/C=C/c3cccc(F)c3)ccc2c1`: the Potency was 0.521 µM (active).

As for `Cc1ccc(OCC(=O)Nc2ccc3c(c2)OCO3)c([N+](=O)[O-])n1`, the Potency is 7.36 µM (active).

Consider `c1ccc(-c2csc(Nc3ncccn3)n2)cc1`, for which the Potency was 0.208 µM (active).

As for `Cc1c(-c2nc(-c3ccc(C(F)(F)F)cc3)no2)n(C)oc1=O`, the Potency is 0.293 µM (active).

`O=C(CSc1nc2ccccc2o1)c1cc2ccccc2oc1=O`: the Potency is 14.7 µM (active).

In the case of `Cc1ccnc(NC(=S)NC(=O)c2ccco2)c1`, the Potency is 1.17 µM (active).

In the case of `Clc1cccc(Cl)c1CSc1nnc2ccccn12`, the Potency was 16.5 µM (active).

On to `CCOC(=O)c1cccnc1SCc1cc(=O)n2ccccc2n1`, for which the Potency was 13.1 µM (active).

On to `CCc1cccc2c(C(=O)COC(=O)c3ccccc3)c[nH]c12`, for which the Potency is 16.5 µM (active).

As to `CN1CCN(c2nc(-c3cc4ccccc4o3)cs2)CC1`, the Potency is 5.21 µM (active).

For the compound `Fc1ccc(Nc2ccc(-c3ccc(F)cc3)nn2)cc1`, the Potency was 3.29 µM (active).

As to `COc1ccc(N/C=C\C(=O)c2ccc3c(c2)OCO3)cc1OC`, the Potency is 14.7 µM (active).

As to `CCOC(=O)COc1ccccc1C1Nc2ccccc2C(=O)N1c1cccc(Cl)c1` (stereo unspecified), the Potency is 5.85 µM (active).

On to `O=C(Nc1ccccc1C(F)(F)F)c1cc2ccccc2o1`, for which the Potency was 1.17 µM (active).

As to `O=S(=O)(Nc1ccc2oc(-c3ccccc3)nc2c1)c1ccccc1`, the Potency was 18.5 µM (active).

As to `O=C(Nc1nc2ccsc2c(=O)s1)c1ccc(F)cc1`, the Potency is 0.414 µM (active).

For `COc1ccc(NC(=O)c2cc3ccccc3o/c2=N\NS(=O)(=O)c2ccc(C)cc2)cc1`, the Potency is 3.29 µM (active).

In the case of `CCC(C)c1ccc(OCc2ccc(C(=O)OC)o2)cc1` (stereo unspecified), the Potency was 4.65 µM (active).

Consider `CC(C)Oc1cccc(C(=O)NC2=NCCS2)c1`, for which the Potency is 3.69 µM (active).

Regarding `COc1ccc(C2=NN(C(=O)CN3CCOCC3)C(c3nc4ccccc4[nH]3)C2)cc1` (stereo unspecified), the Potency is 10.4 µM (active).

For `Cc1cc(C)n2nc(SCCOc3ccccc3F)nc2n1`, the Potency was 11.7 µM (active).

With `Cc1cc(N)n2ncc(-c3cccc(Br)c3)c2n1`, the Potency is 3.29 µM (active).

As to `COc1ccccc1NC(=O)c1cc2ccc3cccnc3c2[nH]1`, the Potency was 2.33 µM (active).

On to `O=C(O)c1ccc(N/N=C/c2ccc(-c3cc(Cl)ccc3Cl)o2)cc1`, for which the Potency is 6.56 µM (active).

For `C/C(=N/NC(=O)c1cccs1)c1cccs1`, the Potency was 2.93 µM (active).

In the case of `N#C/C(=C\c1c[nH]c2ccccc12)c1nnc2n1CCCCC2`, the Potency was 18.5 µM (active).

In the case of `Cn1nnc2cc(C(=O)Nc3ccc4ccccc4c3)ccc21`, the Potency is 0.585 µM (active).

`O=C(O)c1ccc(N/N=C/c2ccc(-c3ccc(Br)cc3)o2)cc1`: the Potency is 5.85 µM (active).

On to `O/N=C/c1ccc(OCc2ccccc2F)c(Cl)c1`, for which the Potency is 0.464 µM (active).

On to `Nc1ccc(Nc2nc(-c3cc4ccccc4oc3=O)cs2)cc1`, for which the Potency was 2.93 µM (active).

Consider `C(=N\Nc1ccccn1)/c1ccc(N2CCOCC2)cc1`, for which the Potency was 1.85 µM (active).

Consider `Cc1ccc2nc(-c3ccc(NC(=O)CCN4C(=O)c5ccccc5C4=O)cc3)sc2c1`, for which the Potency is 0.0927 µM (active).

For `O=C(NCCc1c[nH]c2ccccc12)c1ccc(F)cc1F`, the Potency was 9.27 µM (active).

In the case of `COc1cc(NC(=O)c2ccccc2Cl)ccc1NC(=O)c1cccs1`, the Potency was 2.07 µM (active).

For the compound `O=C(NC12CC3CC(CC(C3)C1)C2)N1CCN(C(=O)c2ccco2)CC1`, the Potency is 16.5 µM (active).

With `CNC(C)C#Cc1ccc2c(=O)c3c(OC)cccc3oc2c1` (stereo unspecified), the Potency was 3.69 µM (active).

As to `COc1ccc(N/C=C/C(=O)c2ccc3c(c2)OCO3)cc1OC`, the Potency was 13.1 µM (active).

With `Cc1ccc2nc(N3C(=O)C(O)=C(C(=O)c4ccco4)C3c3cccs3)sc2c1` (stereo unspecified), the Potency is 5.21 µM (active).

Turning to `CC1=C(C)CC(C(=O)NCC(=O)c2ccccc2)C(C(=O)O)C1` (stereo unspecified), the Potency was 4.14 µM (active).

`COc1cc(NC(=O)c2c(OC)cccc2OC)ccc1NC(=O)c1cc2ccccc2o1`: the Potency is 5.21 µM (active).

As to `O=C(CCN1C(=O)c2ccccc2C1=O)Nc1ccc(-c2nc3ccccc3s2)cc1`, the Potency is 0.261 µM (active).

On to `Nc1ccc(N=Nc2ccccc2Cl)c(N)n1`, for which the Potency is 2.07 µM (active).

As for `Cc1ccc(SCC(=O)Nc2ccc3c(c2)OCCO3)cc1`, the Potency is 1.65 µM (active).

With `C=CCn1c(SCC(N)=O)nc2scc(-c3ccc(C)o3)c2c1=O`, the Potency is 5.85 µM (active).

For the compound `Cc1ccc(OCC(=O)Nc2ccc(F)cc2)c([N+](=O)[O-])n1`, the Potency was 7.36 µM (active).

Turning to `CCOC(=O)CSc1nc2cc3c(cc2cc1C#N)OCCO3`, the Potency is 0.147 µM (active).

On to `O=C(NC1=NCCS1)c1ccc(C(F)(F)F)cc1`, for which the Potency is 6.56 µM (active).

Consider `Nc1c(-c2cccc([N+](=O)[O-])c2)nc2ccccn12`, for which the Potency was 5.85 µM (active).

Take `CN(C)c1ccc(/C=N\Nc2ccccn2)cc1`: the Potency was 0.521 µM (active).

Take `CCSc1nnc(NC(=O)c2ccccc2)s1`: the Potency is 1.31 µM (active).

For the compound `CC(=O)COc1ccc2c(c1C)O/C(=C\c1ccco1)C2=O`, the Potency is 3.69 µM (active).

As to `Clc1ccc(Cc2nnc(-c3cccs3)o2)cc1`, the Potency was 18.5 µM (active).

For the compound `O=C(Cc1noc2ccccc12)Nc1ccc(Cl)cc1`, the Potency was 14.7 µM (active).

For the compound `O=C(c1cc2ccccc2oc1=O)N1CCOCC1`, the Potency was 16.5 µM (active).

For `Cc1ccccc1OCCCn1c(=O)sc2ccccc21`, the Potency was 6.56 µM (active).

On to `O=C(CSc1ccc(-c2ccccc2)nn1)Nc1ccc2c(c1)OCCO2`, for which the Potency was 8.26 µM (active).

`Brc1ccc(-c2csc(NC3=NCCCCC3)n2)cc1`: the Potency was 10.4 µM (active).

On to `CC(O)CNc1ncnc2cc(-c3ccc(F)cc3)sc12` (stereo unspecified), for which the Potency is 4.65 µM (active).

Take `O=C(NCc1cccnc1)c1cc(-c2ccccc2)on1`: the Potency is 18.5 µM (active).

With `N#Cc1ccccc1OCC(=O)Nc1ccc2c(c1)OCCCO2`, the Potency was 2.61 µM (active).

With `N=c1oc2cc(O)ccc2cc1C(=O)Nc1nc2ccccc2s1`, the Potency is 1.04 µM (active).

`COc1ccc2nc(SCC(=O)C(C)(C)C)[nH]c2c1`: the Potency was 6.56 µM (active).

As to `CC(C)(C)c1ccc(SCCc2ccccn2)cc1`, the Potency was 6.56 µM (active).
